Inconclusive results are not listed. Calls of active or inactive are those of the source. The call rests on the fitted dose curve; in most records, active means well fitted curve in the direction sought with a large enough effect; inconclusive means small, poorly fitted or top-dose-only effect, or another doubt; inactive means no such curve, though single readings can be large; an effect the other way counts as inactive or inconclusive.
Columns and labels:
C33A = experiment: Primary qHTS to identify gynecologic anti-cancer compounds using libraries of approved drugs and bioactive compounds (AID 1345084); settings: Gynecologic cancer cell panel viability, ATPlite luminescence, 48 h; series mostly up to 57.5 µM; further: nearly all actives have a fitted effect of over 55% in size; on activity change, negative = cytotoxicity: on the % scale 0 is the no-effect control and ±100 the full control effect
Summary of the method: (§1)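 Measured: luminescence after ATPlite addition (15 min, RT). Exposure: 48 h, 37 C, 5% CO2.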

HeLa = experiment: as above; settings: Gynecologic cancer cell panel viability, ATPlite luminescence, 48 h; series mostly up to 57.5 µM
Summary of the method: as §1

Hek293T = experiment: as above; settings: Gynecologic cancer cell panel viability, ATPlite luminescence, 48 h, control line for the selectivity index; series mostly up to 57.5 µM
Summary of the method: as §1

JEG-3 = experiment: as above; settings: Gynecologic cancer cell panel viability, ATPlite luminescence, 48 h; series mostly up to 57.5 µM
Summary of the method: as §1

OV90 = experiment: as above; settings: Gynecologic cancer cell panel viability, ATPlite luminescence, 48 h; series mostly up to 57.5 µM
Summary of the method: as §1

PA-1 = experiment: as above; settings: Gynecologic cancer cell panel viability, ATPlite luminescence, 48 h; series mostly up to 57.5 µM
Summary of the method: as §1

SKOV3 = experiment: as above; settings: Gynecologic cancer cell panel viability, ATPlite luminescence, 48 h; series mostly up to 57.5 µM
Summary of the method: as §1

Tov-21-G = experiment: as above; settings: Gynecologic cancer cell panel viability, ATPlite luminescence, 48 h; series mostly up to 57.5 µM
Summary of the method: as §1

CAOV3 = experiment: as above; settings: Gynecologic cancer cell panel viability, ATPlite luminescence, 48 h; series mostly up to 57.5 µM
Summary of the method: as §1

CASKI = experiment: as above; settings: Gynecologic cancer cell panel viability, ATPlite luminescence, 48 h; series mostly up to 57.5 µM
Summary of the method: as §1

Es-2 = experiment: as above; settings: Gynecologic cancer cell panel viability, ATPlite luminescence, 48 h; series mostly up to 57.5 µM
Summary of the method: as §1

Tov112D = experiment: as above; settings: Gynecologic cancer cell panel viability, ATPlite luminescence, 48 h; series mostly up to 57.5 µM
Summary of the method: as §1

[1] = qHTS assay to identify inhibitors of the type 1 interferon - major histocompatibility complex class I in skeletal muscle: Counter screen cell viability and HiBit confirmation (AID 1347412); settings: iHSKM muscle cells + IFN-b, HiBiT or CellTiter-Glo, 24 h; further: nearly all actives have a fitted effect of over 60% in size
Summary of the method: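 Human myoblast knock-in line, 4.0 ng/ml IFN-beta stimulation, 24 h compound treatment. Endpoints: HiBiT lytic luminescence (HLA-B level) and CellTiter Glo (ATP). Dosing 12 concentrations, 3-fold steps, 46 uM highest final.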
Potency means the concentration at half of the fitted maximal effect.

Nc1ccc(/C=C/C(=O)NCc2cc3cc(-c4ccc(C(=O)N5CCC(F)(F)CC5)cc4)cc(-c4ccc(F)cc4)c3o2)cn1
active: Potency (C33A) 7.08 µM | Potency (HeLa) 4.47 µM | Potency (Hek293T) 3.98 µM | Potency (JEG-3) 1.58 µM | Potency (OV90) 3.55 µM | Potency (PA-1) 1.41 µM | Potency (SKOV3) 1.78 µM | Potency (Tov-21-G) 3.16 µM

Cc1onc(C(=O)N2CCN(C(c3ccc(Cl)cc3)c3ccc(Cl)cc3)CC2)c1[N+](=O)[O-]
inactive: Potency (CASKI) | Potency (HeLa) | Potency (Hek293T) | Potency (OV90)
active: Potency (CAOV3) 2.24 µM | Potency (Es-2) 1 µM | Potency (PA-1) 8.91 µM | Potency (SKOV3) 7.94 µM | Potency (Tov-21-G) 1.12 µM | Potency (Tov112D) 7.94 µM

CC1(C)CC[C@]23CO[C@@]4(CCC5[C@@]6(C)CC[C@H](O[C@@H]7OC[C@H](O[C@@H]8O[C@H](CO)[C@@H](O)[C@H](O)[C@H]8O)[C@H](O)[C@H]7O[C@@H]7O[C@H](CO)[C@@H](O[C@@H]8O[C@H](CO)[C@@H](O)[C@H](O)[C@H]8O)[C@H](O)[C@H]7O)[C@@](C)(CO)C6CC[C@@]5(C)[C@]4(C)C[C@H]2OC2OCC(O)C(O)C2O)C3C1 (stereo partly specified)
inactive: activity change, negative = cytotoxicity (C33A) -28.5% [at 6.55 µM] | activity change, negative = cytotoxicity (HeLa) -27.3% [at 6.55 µM]

COC(C(=O)N1Cc2[nH]nc(NC(=O)c3ccc(N4CCN(C)CC4)cc3)c2C1)c1ccccc1 (stereo unspecified)
inactive: Potency (C33A) | Potency (Es-2) | Potency (JEG-3)
active: Potency (PA-1) 7.94 µM | Potency (SKOV3) 17.8 µM | Potency (Tov-21-G) 12.6 µM

CN1CCN(c2ccc(C(=O)Nc3n[nH]c4ccc(Cc5cc(F)cc(F)c5)cc34)c(NC3CCOCC3)c2)CC1
active: Potency ([1]; HiBiT) 17.6 µM | Potency ([1]; Viability) 27.9 µM
inactive: Potency (C33A) | Potency (Es-2) | Potency (Hek293T) | Potency (JEG-3) | Potency (Tov-21-G) | Potency (Tov112D)

CC1=C(C(=O)O[C@@H]2O[C@H](COC3OCC(O)C(O)C3O)[C@@H](O)[C@H](O)[C@H]2O)C(C)(C)CCC1 (stereo partly specified)
inactive: Potency (CAOV3) | Potency (CASKI) | Potency (Es-2) | Potency (HeLa) | Potency (Hek293T) | Potency (JEG-3) | Potency (OV90) | Potency (PA-1) | Potency (SKOV3) | Potency (Tov-21-G) | Potency (Tov112D)

O=S(=O)(NCC1CC1)c1ccc(Nc2nccc(N3CCCc4cc(O)ccc43)n2)cc1
active: Potency (C33A) 31.6 µM | Potency (PA-1) 10 µM
inactive: Potency (OV90)

Cc1ccc(C(=O)Nc2noc3ccccc23)cc1
active: Potency (CAOV3) 15.8 µM | Potency (CASKI) 22.4 µM | Potency (Es-2) 15.8 µM | Potency (HeLa) 22.4 µM | Potency (Hek293T) 15.8 µM | Potency (OV90) 11.2 µM | Potency (Tov-21-G) 28.2 µM | Potency (Tov112D) 28.2 µM

COc1cc2nc(N3CCCC3)nc(NCCCCCN3CCCC3)c2cc1OC
active: Potency (C33A) 15.8 µM | Potency (HeLa) 25.1 µM | Potency (Hek293T) 15.8 µM | Potency (OV90) 25.1 µM | Potency (PA-1) 6.31 µM | Potency (SKOV3) 12.6 µM

O=C(c1cn(Cc2cncn2Cc2ccc(Br)cc2)cc1-c1cccc2ccccc12)N1CCOCC1
active: Potency (SKOV3) 17.8 µM
inactive: Potency (C33A) | Potency (Es-2) | Potency (Tov112D)

Source: PubChem BioAssay (NCATS)
